# SARS PLP yeast – qHTS of Yeast-based Assay for SARS-CoV PLP; S. cerevisiae expressing SARS-CoV PLpro, growth rescue; Potency, µM (doses to about 32.9 µM), actives largely listed as activators; hit rate 0.19% among 330,000; calls by dose curve; note: nearly all actives have a fitted effect of over 55% in size
# HCMV inh – qHTS Assay for inhibitors of the human cytomegalovirus (HCMV); hit rate 4.5% among 410,000; activity change, negative = inhibition, % at 57.5 µM; AID 1259415, 2018; HFF cells, HCMV-luciferase reporter, 72 h; active compounds read low; in the data active = activity change below about -60%; inconclusive = no clear call, values can overlap the other calls; inactive = above about -39%
#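 HFF cells seeded 16 h at 37C, treated with compounds, infected with luciferase-reporter HCMV at MOI 1 PFU/cell; luciferase read at 72 h post infection, normalized to buffer-only and Salinomycin controls.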
# FMDV inh – High Throughput Screening for Foot and Mouth Disease Virus Antivirals | FMDV antiviral cell-based qHTS | Potency, µM (doses to about 57.9 µM), actives largely listed as inhibitors | hit rate 1.2% among 410,000; calls by dose curve; tested in HEK293T cells; note: read-out not given here; nearly all actives have a fitted effect of over 45% in size
# HCV inhibitor – qHTS Assay for Inhibitors of Hepatitis C Virus (HCV). Huh7.5.1 HCVcc-Cre infection, luciferase reporter, 44 h. Potency, µM (top dose mostly 41.8 µM), most hits filed as inhibitors. hit rate 3.4% among 340,000. AID 651820, 2012; active = well fitted inhibition curve with a large enough effect; inconclusive = small, poorly fitted or top-dose-only effect, or another doubt; inactive = no such curve, though single readings can be large or run the other way
#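 Infectious HCVcc-Cre (~0.5 moi) was added to cells just after compound, with cells seeded 4 h earlier at 1,000 per well. Luciferase activity after 44 h culture reported infection; substrate was incubated 15 min at room temperature before reading.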
# Marburg entry inh – qHTS for inhibitors of binding or entry into cells for Marburg Virus | Marburg virus pseudotyped entry inhibition, cell reporter | Potency, µM (top dose mostly 37.8 µM), most hits filed as inhibitors | hit rate 1.8% among 300,000; calls by dose curve; tested in HEK293 cells
# Lassa entry inh – qHTS for Inhibitors of binding or entry into cells for Lassa Virus. Lassa virus pseudotype entry inhibition, cell reporter. hit rate 1.2% among 300,000. Potency, µM (highest dose often 37.9 µM), actives largely listed as inhibitors; calls by dose curve; tested in HEK293 cells; note: nearly all actives have a fitted effect of over 50% in size
# Numbers stand for hits; - = inactive; ? = inconclusive; . = no result given; ! = a repeat was not active; [ ] = another dose, or the depositor's remark. In the library only some 8% were active in any assay of this set; here they are far more common.
SMILES,SARS PLP yeast,HCMV inh,FMDV inh,HCV inhibitor,Marburg entry inh,Lassa entry inh
CCOC(=O)c1cc2c(=O)n3ccccc3nc2n(CC2CCCO2)c1=NC(=O)c1ccc(OC)cc1OC (stereo not given),.,-,-,.,?,-
COc1ccc(CN(Cc2ccco2)c2cnc(S(C)(=O)=O)nc2C(=O)Nc2ccc(F)cc2)cc1,.,-,-,.,-,-
Fc1ccc(-c2nnc(NC3=NCCCCC3)o2)cc1,-,-82.9,10µM,-,?,1µM
O=C(CN1CCN(Cc2ccc(F)cc2)CC1)NCCc1ccccc1,-,-81,-,-,-,?
COc1ccc(OC)c(CCNC(=O)Cc2ccc(NC(=O)C3=C(C)OCCS3)cc2)c1,.,-,-,.,.,.
Cc1ccc(-n2[nH]c(C)c(/C=N/Nc3ccc([N+](=O)[O-])cc3[N+](=O)[O-])c2=O)cc1,-,?,7.94µM,?,?,-
CCOc1ccc(CCNc2ncnc3onc(-c4ccc(Cl)cc4)c23)cc1OCC,.,-,?,.,7.9µM,?
COc1ccc(C2CC(c3cccs3)=NN2C(=O)CCl)cc1OC (stereo not given),-,-97.2,?,?,?,?
COc1ccc(C(=O)NNC(=O)C(NC(=O)c2ccccc2NC(=O)c2ccco2)C(C)C)cc1 (stereo not given),-,-,-,-,-,-
O=C(N/N=C/c1cccc([N+](=O)[O-])c1)c1cccc2cc[nH]c12,-,-,-,-,-,-
Cc1cnc(-n2ncc(C(=O)N(CCO)C(C)C)c2-c2cccs2)nc1-c1ccc(F)cc1,.,.,-,.,.,.
Cn1cc(/C=N/NC(=O)c2cccc([N+](=O)[O-])c2)c2ccccc21,-,-,-,10µM,-,-
O=c1[nH]c(/C(Cl)=C/c2c(F)cccc2Cl)nc2cc(Cl)ccc12,?,-,-,-,-,-
COc1ccc(-c2c[n+]3c(n2-c2ccc(C)cc2)CCCCC3)cc1,-,-97,?,?,7.1µM,5µM
COc1cc(CN=C(C)c2c(O)n(C3CCCCC3)c(=O)[nH]c2=O)cc(OC)c1,-,-,?,10µM,-,?
Cc1cccc(CN2C(=O)c3ccccc3Sc3ccc(C(=O)NCc4ccco4)cc32)c1,.,-73,-,.,.,?
NC(=O)CC(NC(=O)c1cccc(Br)c1)c1ccc(NC2CCCCCCC2)c([N+](=O)[O-])c1 (stereo not given),-,-,-,-,.,.
O=C(Oc1ccc(/C=N/Nc2ccccc2)cc1)c1ccccc1,-,-,-,-,-,-
Cn1cc([N+](=O)[O-])c(C(=O)NC2CCCCCCC2)n1,-,-,.,.,.,.
CC(C)C[C@@H](CN=[N+]=[N-])N1CCN(C)CCC1=O,-,-62,-,-,.,.
Cc1ccc(C)c(NC(=O)CCOc2ccccc2)c1,-,-67!,-,-,-,-
Oc1ccc(C[C@@H](CN2CCC[C@@H]2CN2C(=S)NC[C@@H]2Cc2ccccc2)N2C[C@H](Cc3ccccc3)N(CCc3ccccc3)C2=S)cc1,.,-,-,.,.,.
COc1cccc2c1C(CCCC(=O)O)CCC2 (stereo not given),.,-,-,-,-,?
CC(C)(C)c1ccc(COC(=O)Nc2ccc(F)cc2)cc1,-,-,-,-,?,-
COc1ccc(CCNC(=O)c2cccc(S(=O)(=O)N3CCCCC3)c2)cc1,-,-66,-,?,-,-
SMILES,SARS PLP yeast,HCMV inh,FMDV inh,HCV inhibitor,Marburg entry inh,Lassa entry inh
O=C(CSc1nnnn1-c1ccc(F)cc1)NCc1cccs1,-,-,-,-,-,-
COc1ccc(CCNCc2ccc(SC)cc2)cc1,-,-,.,-,?,-
Oc1ccc(/C=C/c2ccc3ccccc3n2)cc1,-,-67.8,-,?,.,.
Cc1ccc(-n2nnc3c(=O)n(Cc4ccccc4C)cnc32)cc1,-,-,-,-,.,.
COc1ccc(-c2csc(N3C(=O)C4C5c6ccccc6C(c6ccccc65)C4C3=O)n2)cc1 (stereo not given),-,-62,-,-,-,-
Cc1ccn2c(NCc3ccc4c(c3)OCO4)c(-c3ccc(O)cc3)nc2c1,7.94µM,-,-,-,-,-
O=C(C1CCC(CNS(=O)(=O)c2cccc3cccnc23)CC1)N1CCc2ccccc21 (stereo not given),-,-61,?,?,.,.
CC(=O)Oc1ccc(Cl)cc1/C=C/c1ccc2ccccc2n1,-,-,-,7.94µM,?,?
Cc1cccc(NC(=O)CCCn2c(C)c3cnn(-c4ccccc4)c(=O)c3c2C)c1C,.,-,-,.,-,-
O=C(CSc1cn[nH]n1)Nc1cccc(C(F)(F)F)c1,-,-,-,-,-,-
COCCOC(=O)C1=C(C)NC(=S)NC1c1ccc(OCC(=O)N2CC(C)OC(C)C2)c(OC)c1 (stereo not given),.,-,-,-,.,.
CSc1ccc(CCNC(=O)NCc2noc3ccccc23)cc1,.,-,-,.,.,-
Cc1cc(C)cc(SCc2noc(C(=O)NCCCN3CCOCC3)c2C(=O)NCCCN2CCOCC2)c1,-,-,-,1µM,.,.
N#Cc1nccnc1N1CCN(C(=O)Nc2ccccc2)CC1,-,-,-,-,-,-
Cc1ccc2c(C)nc(Nc3nc(CSc4nnc(C)s4)cc(=O)[nH]3)nc2c1,-,-99,-,?,-,-
CCc1cccc(C)c1NC(=O)Cn1nc(C)c2nn(-c3ccc(Cl)cc3)c(C)c2c1=O,.,-62,-,.,.,-
COCCNC(=O)C1CCN(C(=O)c2cc3sccc3n2Cc2ccc(F)cc2)CC1,-,.,-,?,.,.
CCCCCCc1cc2cc(C(=O)Nc3cccc(OC)c3)c(=O)oc2cc1O,-,-87.9,?,?,?,?
Cc1ccc(C(=O)Nc2ccc3c(c2)CCC3)cc1S(=O)(=O)N1CCOCC1,-,-62,-,?,?,-
Cc1nn(Cc2ccc(Cl)cc2Cl)c(Cl)c1C(=O)NC1CCCc2ccccc21 (stereo not given),-,-,20µM,-,-,-
Oc1ccc(N2CCN(c3ncnc4sc(-c5ccccc5)cc34)CC2)cc1,-,-,?,?,?,?
COc1cc(-c2c(C#N)c(N)nc3c2c(C)nn3-c2ccc(C)c(C)c2)cc(OC)c1OC,-,-,-,?,20.6µM,?
O=C(c1cnc2ccccn2c1=O)N1CCCc2ccccc21,-,-63.8,-,-,-,-
CCCCN(C)CCNC(=O)c1cc(-c2ccc(Cl)s2)nc2ccccc12,.,-101,-,.,-,?
O=C(c1ccc2c(c1)N(Cc1ccc(Cl)cc1)C(=O)c1ccccc1S2(=O)=O)N1CCOCC1,.,-,-,.,-,-
CC(=O)Nc1ccc(OCC(O)CN2CCN(c3ccc(F)cc3)CC2)cc1 (stereo not given),?,-,-,-,-,-
CCN(CC)CCNC(=O)c1ccc2c(c1)N(Cc1ccccc1)C(=O)c1ccccc1S2=O (stereo not given),.,-70,-,.,?,-
CCOC(=O)c1ccccc1NC(=O)N(C)CCc1c(C)nn(CC)c1C,.,-,-,.,.,-
CC(=O)NS(=O)(=O)c1ccc(N=c2ssc3c2-c2cc(C)c(C)cc2NC3(C)C)cc1,-,-,-,?,?,?
